Out of some 5,500 compounds screened, about 2,000 (36%) were called active. About 18% were inconclusive and are not listed. No stated cut-off is given here; in the data, active means normalized growth mostly below about 0.91 (no sharp cut-off); inconclusive means no clear call, values can overlap the other calls; inactive means mostly above about 0.92. The list shows a part of the results.
Test: chemical genetic growth profiling, strain panel (AID 1159580);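 further: tested at 20 µM; growth read once vehicle control cultures reached saturation at 30 °C; 1 = growth at the plate median or of vehicle wells; lower values mean less growth of the strain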
Settings: growth OD

Measured: normalized growth

COc1cc(-c2oc3cc(O)ccc3c(=O)c2O)cc(OC)c1OC
inactive: S. cerevisiae deletion strains, locus YAL013W, strain DEP1, active compounds read low 1.01 | S. cerevisiae deletion strains, locus YBR021W, strain FUR4, active compounds read low 1.02 | S. cerevisiae deletion strains, locus YBR229C, strain ROT2, active compounds read low 1.01 | S. cerevisiae deletion strains, locus YCL029C, strain bik1, active compounds read low 1.01 | S. cerevisiae deletion strains, locus YDL035C, strain GPR1, active compounds read low 1 | S. cerevisiae deletion strains, locus YDL074C, strain BRE1, active compounds read low 0.996 | S. cerevisiae deletion strains, locus YDL101C, strain DUN1, active compounds read low 0.999 | S. cerevisiae deletion strains, locus YDL134C, strain PPH21, active compounds read low 1 | S. cerevisiae deletion strains, locus YDL185W, strain tfp1, active compounds read low 0.996 | S. cerevisiae deletion strains, locus YDL192W, strain arf1, active compounds read low 0.999 | S. cerevisiae deletion strains, locus YDR101C, strain arx1, active compounds read low 1 | S. cerevisiae deletion strains, locus YDR150W, strain NUM1, active compounds read low 1.01 | S. cerevisiae deletion strains, locus YDR162C, strain NBP2, active compounds read low 0.989 | S. cerevisiae deletion strains, locus YDR318W, strain mcm21, active compounds read low 1.02 | S. cerevisiae deletion strains, locus YDR388W, active compounds read low 0.999 | S. cerevisiae deletion strains, locus YDR502C, strain sam2, active compounds read low 1 | S. cerevisiae deletion strains, locus YEL061C, strain CIN8, active compounds read low 0.998 | S. cerevisiae deletion strains, locus YER110C, active compounds read low 1.01 | S. cerevisiae deletion strains, locus YER155C, strain BEM2, active compounds read low 1.02 | S. cerevisiae deletion strains, locus YER167W, strain BCK2, active compounds read low 1.02 | S. cerevisiae deletion strains, locus YGL078C, strain dbp3, active compounds read low 0.995 | S. cerevisiae deletion strains, locus YGL086W, strain mad1, active compounds read low 1.02 | S. cerevisiae deletion strains, locus YGL248W, strain PDE1, active compounds read low 1 | S. cerevisiae deletion strains, locus YGR078C, strain PAC10, active compounds read low 0.989 | S. cerevisiae deletion strains, locus YGR135W, strain pre9, active compounds read low 0.981 | S. cerevisiae deletion strains, locus YGR229C, strain SMI1, active compounds read low 0.98 | S. cerevisiae deletion strains, locus YGR252W, strain gcn5, active compounds read low 1.06 | S. cerevisiae deletion strains, locus YHR030C, strain SLT2, active compounds read low 1.01 | S. cerevisiae deletion strains, locus YHR079C, strain IRE1 (second series), active compounds read low 1.01 | S. cerevisiae deletion strains, locus YHR094C, strain hxt1, active compounds read low 1.01 | S. cerevisiae deletion strains, locus YHR129C, strain ARP1, active compounds read low 0.998 | S. cerevisiae deletion strains, locus YHR200W, strain rpn10, active compounds read low 1.01 | S. cerevisiae deletion strains, locus YIL066C, strain RNR3, active compounds read low 1 | S. cerevisiae deletion strains, locus YIL073C, strain SPO22, active compounds read low 1.05 | S. cerevisiae deletion strains, locus YIL125W, strain kgd1, active compounds read low 1.01 | S. cerevisiae deletion strains, locus YIR030C, strain dcg1, active compounds read low 1.01 | S. cerevisiae deletion strains, locus YJL095W, strain BCK1, active compounds read low 0.984 | S. cerevisiae deletion strains, locus YJL134W, strain LCB3, active compounds read low 0.996 | S. cerevisiae deletion strains, locus YJL168C, strain set2, active compounds read low 1.01 | S. cerevisiae deletion strains, locus YJL187C, strain SWE1 (second series), active compounds read low 0.99 | S. cerevisiae deletion strains, locus YJR043C, strain POL32, active compounds read low 1.01 | S. cerevisiae deletion strains, locus YJR075W, strain HOC1, active compounds read low 1.01 | S. cerevisiae deletion strains, locus YKL009W, strain mrt4, active compounds read low 1.04 | S. cerevisiae deletion strains, locus YKL068W, active compounds read low 0.998 | S. cerevisiae deletion strains, locus YKL085W, strain MDH1 (second series), active compounds read low 1.02 | S. cerevisiae deletion strains, locus YKL085W, strain MDH1, active compounds read low 1.02 | S. cerevisiae deletion strains, locus YKL190W, strain CNB1, active compounds read low 1.01 | S. cerevisiae deletion strains, locus YKR001C, strain vps1, active compounds read low 1.01 | S. cerevisiae deletion strains, locus YLR039C, strain RIC1, active compounds read low 1.02 | S. cerevisiae deletion strains, locus YLR058C, strain SHM2, active compounds read low 0.999 | S. cerevisiae deletion strains, locus YLR102C, strain apc9, active compounds read low 1.01 | S. cerevisiae deletion strains, locus YLR262C, strain YPT6, active compounds read low 0.979 | S. cerevisiae deletion strains, locus YLR268W, strain sec22, active compounds read low 1 | S. cerevisiae deletion strains, locus YLR330W, strain CHS5, active compounds read low 1 | S. cerevisiae deletion strains, locus YLR342W, strain FKS1 (second series), active compounds read low 1.05 | S. cerevisiae deletion strains, locus YLR371W, strain rom2, active compounds read low 1.02 | S. cerevisiae deletion strains, locus YLR418C, strain cdc73, active compounds read low 0.974 | S. cerevisiae deletion strains, locus YML016C, strain PPZ1, active compounds read low 1 | S. cerevisiae deletion strains, locus YML032C, strain rad52, active compounds read low 1.03 | S. cerevisiae deletion strains, locus YML124C, strain tub3, active compounds read low 1.01 | S. cerevisiae deletion strains, locus YMR078C, strain ctf18, active compounds read low 1.02 | S. cerevisiae deletion strains, locus YMR223W, strain ubp8, active compounds read low 1.01 | S. cerevisiae deletion strains, locus YMR263W, strain SAP30, active compounds read low 1.01 | S. cerevisiae deletion strains, locus YMR307W, strain GAS1, active compounds read low 0.995 | S. cerevisiae deletion strains, locus YNL067W, strain RPL9B, active compounds read low 0.986 | S. cerevisiae deletion strains, locus YNL128W, strain TEP1, active compounds read low 0.996 | S. cerevisiae deletion strains, locus YNL153C, strain GIM3, active compounds read low 0.986 | S. cerevisiae deletion strains, locus YNL233W, strain BNI4, active compounds read low 0.969 | S. cerevisiae deletion strains, locus YNL250W, strain rad50, active compounds read low 1 | S. cerevisiae deletion strains, locus YNL271C, strain bni1, active compounds read low 1.02 | S. cerevisiae deletion strains, locus YNL298W, strain CLA4, active compounds read low 1.01 | S. cerevisiae deletion strains, locus YNL307C, strain MCK1, active compounds read low 1.02 | S. cerevisiae deletion strains, locus YNL322C, strain KRE1, active compounds read low 1 | S. cerevisiae deletion strains, locus YNR052C, strain pop2, active compounds read low 1.02 | S. cerevisiae deletion strains, locus YOL006C, strain TOP1, active compounds read low 0.999 | S. cerevisiae deletion strains, locus YOL012C, strain htz1 1.14 | S. cerevisiae deletion strains, locus YOL147C, strain pex11, active compounds read low 1.01 | S. cerevisiae deletion strains, locus YOR061W, strain CKA2, active compounds read low 1 | S. cerevisiae deletion strains, locus YOR069W, strain VPS5, active compounds read low 1 | S. cerevisiae deletion strains, locus YOR136W, strain idh2, active compounds read low 1.02 | S. cerevisiae deletion strains, locus YOR144C, strain elg1, active compounds read low 1 | S. cerevisiae deletion strains, locus YOR184W, strain ser1, active compounds read low 1.04 | S. cerevisiae deletion strains, locus YOR316C, strain cot1, active compounds read low 1 | S. cerevisiae deletion strains, locus YPL055C, strain LGE1, active compounds read low 1 | S. cerevisiae deletion strains, locus YPL241C, strain CIN2, active compounds read low 1.01 | S. cerevisiae deletion strains, locus YPR119W, strain clb2, active compounds read low 1 | S. cerevisiae deletion strains, locus YPR141C, strain kar3, active compounds read low 1.01 | S. cerevisiae deletion strains, locus YPR163C, strain tif3, active compounds read low 0.991 | S. cerevisiae deletion strains, locus YPR167C, strain met16, active compounds read low 1.01 | S. cerevisiae deletion strains, strain wtn01, active compounds read low 1 | S. cerevisiae strains, strain wild type, active compounds read low 0.994

— PubChem BioAssay AID1159580 (chemical genetic matrix, 2015)
